Records with an inconclusive call do not appear. Entries that show only a call come without a potency. Active and inactive are the calls of the source. The call rests on the fitted dose curve; in most records, active means well fitted inhibition curve with a large enough effect; inconclusive means small, poorly fitted or top-dose-only effect; inactive means no such curve, though single readings can be large or run the other way.

Experimental findings from PubChem BioAssay AID1845227 (National Center for Advancing Translational Sciences (NCATS), 2023) are described below.
Potency means the concentration at half of the fitted maximal effect.

The experiment addresses Luciferin 4-monooxygenase (Photinus pyralis) (UniProt P08659). As to the kind of experiment: Confirmatory firefly luciferase (FLuc) qHTS assay for identification of artifact compounds. To be noted: purified FLuc enzyme, luminescence, 5 min; series mostly up to 38.9 µM. The text has this:
PI: Alexander Tropsha Ph.D. UNC Eshelman School of Pharmacy University of North Carolina, Chapel Hill, North Carolina Hits from high-throughput screening (HTS) of chemical libraries are often false positives due to their interference with the assay detection technology. In response to this problem, we generated the largest publicly available library of chemical liabilities and developed a free webtool to predict HTS artifacts, both of which are described herein. More specifically, we generated, curated, and integrated HTS datasets for thiol reactivity, redox activity, and luciferase (firefly and nano) activity. Using these curated datasets, we developed and validated several Quantitative Structure-Interference Relationship (QSIR) models to predict nuisance behavior. […] These models were employed for virtual profiling of the National Center for Advancing Translational Science's (NCATS) in-house library, and 256 compounds for each assay were selected for the experimental validation of nuisance behavior. The BA for these external predictions ranged from 58 to 78% for compounds within the applicability domains of the models. […] The models developed in this study, along with aggregation models previously developed by our group (SCAM Detective) were implemented in "Liability Predictor," an online tool which may be used as part of chemical library design or for triaging HTS hits. Both the models and the curated datasets are publicly available at https://liability.mml.unc.edu/.
PROTOCOL TABLE SEQUENCE No. (e.g., 1, 2, 3, etc.); […] (e.g., Cells, Incubation, Reagent, etc.); VALUE; DESCRIPTION. 1; Reagent; 3 uL; Luciferase substrate mixture. 2; Compounds and control; 16 nL; Kalypsis pin tool (Wako USA) equipped with a 1536-well pin head. 3; Incubation; 15 min. 4; Reagent; 1 uL; Luciferase enzyme. 5; Incubation; 5 min. 6; Detection; Luminescence, ViewLux microplate reader. NOTES (numbers refer to Sequence numbers above) 1. 3 uL of luciferase substrate mixture containing D-luciferin and ATP (final concentrations of 10 uM and 10 uM, respectively) in assay buffer (10 mM Mg-acetate, 0.01% Tween-20, 0.05% bovine serum albumin, 50 mM Tris acetate, pH 7.6) was dispensed into all wells of a 1536-well assay plate (solid-bottom white plate; Greiner Bio One, Monroe, NC). 2. A Wako Pin-tool (Wako Automation, Richmond, VA) was used to transfer 16 nL of compounds (consisting of 7-plates in qHTS format, final concentration range 18.3 nM to 114 uM) or control PTC124 (final concentration range 1.22 nM to 40 uM). 3. 15 min. incubation at room temperature protected from light. 4. 1 uL of luciferase enzyme (final concentration 10 nM, Photinus pyralis luciferase) or buffer was dispensed for a final assay volume of 4 uL. 5. Plates were centrifuged (121xg, 15 seconds) and incubated for 5 minutes. 6. Samples were read for luminescence on a ViewLux CCD imager (PerkinElmer). Data were normalized to no-enzyme (0% activity) and no-inhibitor (DMSO; 100%) controls and the resulting percent inhibition data were fitted to a 4-parameter Hill equation using NCATS in-house software.
A general note: In qHTS, concentration-response curves come from the screen itself.
With `O=C(NCc1ccccc1)c1cnc2sc(N3CCCC3)nn2c1=O`, the Potency entry was “inactive”.

`COc1cccc(NCc2ccc(O)c3ncccc23)n1`: the Potency result is “inactive”.

On to `CN(C)[C@@H]1C(=O)C(C(=O)NCN2CCCC2)C(=O)[C@@]2(O)C(=O)C3C(=O)c4c(O)cccc4[C@@](C)(O)[C@H]3C[C@@H]12` (stereo not given in full), for which the Potency entry was “inactive”.

For the compound `Cc1nc(CC(=O)Nc2ccc(C)c(C)c2)cs1`, the Potency entry was “inactive”.

For the compound `CC1=CC23C(=O)C(C=C(CO)[C@@H](O)[C@]2(O)[C@H]1O)[C@H]1[C@@H](C[C@H]3C)C1(C)C` (stereo not given in full), the Potency entry is “inactive”.

For `O=C(NCCS(=O)(=O)N1CCN(c2ccc(F)cc2)CC1)C1CC(=O)N(c2ccc(F)cc2)C1` (stereo not given), the Potency entry was “inactive”.

Turning to `C[C@@H]1CC2(OC3C[C@@]4(C)C5=CC[C@H]6C(C)(C)C(O[C@@H]7OC[C@@H](O)[C@H](O)[C@H]7O)CC[C@@]67C[C@@]57CC[C@]4(C)C31)OC(O)C1(C)OC21` (stereo not given in full), the Potency entry was “inactive”.

Regarding `COc1ccc(C2Nc3ccccc3C(=O)N2CCCN(C)C)cc1COc1ccc(NC(C)=O)cc1` (stereo not given), the Potency result is “inactive”.

Consider `Cc1nc(-c2ccc(Cl)cc2)sc1CCNC(=O)c1ccco1`, for which the Potency entry is “inactive”.

Take `COc1ccc(CNC(=O)c2ccc(NC(=O)N3CCCCc4ccccc43)cc2)cc1`: the Potency result is “inactive”.

Consider `CC(C)c1ccc(Cn2c(COc3ccccc3)nc3ccccc32)cc1`, for which the Potency result is “inactive”.

As for `O=C(C1CCC(CNS(=O)(=O)c2cccc3cccnc23)CC1)N1CCCCC1` (stereo not given), the Potency entry was “inactive”.

Take `CCN(C(=O)Cn1nc(Cc2cccnc2)c2ccccc2c1=O)c1cc(C)ccc1C`: the Potency entry was “inactive”.

With `CCCn1c(-c2cccc(Br)c2)nc2ccccc21`, the Potency result is “inactive”.

For `CC(=O)Nc1sc2c(c1-c1ccc(Cl)cc1)CCNC2`, the Potency result is “inactive”.

As to `CC(C)CN(CCNC(=O)c1cn(C)c2ccc(S(=O)(=O)N3CCOCC3)cc2c1=O)CC(C)C`, the Potency result was “inactive”.

Take `COCCNC(=O)CCCn1c(SCC(=O)Nc2cccc(C)c2)nc2c(sc3ccccc32)c1=O`: the Potency result is “inactive”.

As for `COc1ccc(NC(=O)C(C)n2nc(-c3cc(C)ccc3C)c3c(c2=O)CCCC3)cc1` (stereo not given), the Potency entry was “inactive”.

`Cc1c(C(=O)N(C)C)sc2c1c(=O)n(-c1ccc(Cl)cc1)c(=O)n2Cc1ccccc1F`: the Potency entry is “inactive”.

Consider `CCN(Cc1cccc(S(=O)(=O)O)c1)c1ccc(C(=C2C=CC(=[N+](CC)Cc3cccc(S(=O)(=O)O)c3)C=C2)c2ccccc2S(=O)(=O)[O-])cc1`, for which the Potency is 12.2 µM (active).

Regarding `COc1ccc(NC(=O)Cn2c(=O)n(CCc3ccccc3)c(=O)c3c4c(sc32)CCCC4)cc1`, the Potency result was “inactive”.

Take `CCCc1nn2cc(-c3ccc(C)c(C)c3)nc2s1`: the Potency was 0.77 µM (active).

For the compound `CCOC(=O)c1c(S(=O)(=O)N2CCCC(C(=O)Nc3cccc(C)n3)C2)c(C)n(C)c1C` (stereo not given), the Potency result was “inactive”.

With `CC(C)(C)C(=O)OCC(=O)[C@H]1CC[C@H]2[C@@H]3CCC4=CC(=O)CC[C@]4(C)[C@H]3CC[C@]12C`, the Potency entry was “inactive”.

On to `O=C(O)Cc1cc(F)c(S(=O)(=O)N2CCN(S(=O)(=O)c3ccc4c(c3)OCCO4)CC2)cc1F`, for which the Potency result was “inactive”.

As for `O=c1cc(-c2ccc(O)cc2)oc2cc(O[C@H]3OC(CO)C(O)C(O)C3O)cc(O)c12` (stereo not given in full), the Potency entry is “inactive”.

As for `O=C1CCc2cc([S+](=O)([O-])NC3CCOCC3)ccc2N1`, the Potency entry is “inactive”.

For the compound `O=C(Nc1nnc(-c2ccncc2)s1)Nc1cccc2ccccc12`, the Potency entry is “inactive”.

`CCOc1ccc(OCC(=O)NCCS(=O)(=O)N2CCN(c3cccc(Cl)c3)CC2)cc1`: the Potency result is “inactive”.

As for `CCCCN(C)CCCNC(=O)CN1C(=O)COc2ccc(S(=O)(=O)N3CCC(C)CC3)cc21`, the Potency entry is “inactive”.

Regarding `CC(=O)c1ccc(NS(=O)(=O)c2ccc(-c3cc(C)no3)s2)cc1`, the Potency result was “inactive”.

On to `COc1ccc(C(=O)Nc2ccc3oc(-c4cccnc4)nc3c2)cc1`, for which the Potency result is “inactive”.

For the compound `Cc1cn2c(=O)cc(COC(=O)c3cccc(NC(=O)c4ccccc4C)c3)nc2s1`, the Potency entry is “inactive”.

In the case of `Cc1ccc(NC(=O)c2sc3ncn(Cc4cccc(F)c4)c(=O)c3c2C)c(Br)c1`, the Potency entry is “inactive”.

As for `Cc1ccc(CNS(=O)(=O)c2ccc(-c3cc(C(F)(F)F)on3)s2)cc1`, the Potency result was “inactive”.

For the compound `C[C@@H]1OC(OC2C(OC3CC[C@@]4(C)C5CC=C6C7CC(C)(C)CC[C@@]7(C(=O)O)CCC6(C)C5(C)CCC4[C@]3(C)CO)OCC(O)C2O)C(O)C(O)C1O` (stereo not given in full), the Potency result was “inactive”.

Turning to `O=C1Nc2ccccc2/C1=C\c1ccc(O)cc1`, the Potency result is “inactive”.

`Cc1cccc(NC(=O)COC(=O)CCCC2=NS(=O)(=O)c3ccccc3N2)c1`: the Potency entry is “inactive”.

Regarding `CC1OC(OCC2OC(Oc3cc(O)c4c(c3)OC(c3ccc(O)cc3)CC4=O)C(O)C(O)C2O)C(O)C(O)C1O` (stereo not given), the Potency result is “inactive”.

For the compound `CC(NC(=O)CSc1nc(-c2ccccc2F)nc2cc(=O)[nH]n12)c1nc2ccccc2n1C` (stereo not given), the Potency result was “inactive”.
